Assay outcomes deposited in PubChem by several laboratories.
A selection: hits, their analogues and other compounds. The true share with any hit is near 1.4%.
sdo1 growth: growth rescue of sdo1-depleted yeast, primary screen, S. cerevisiae, bone marrow failure model. AID 817, 2007. z-score at 10 µM. 140,000 tested, 0.21% active. S. cerevisiae sdo1-depleted JHY4D growth rescue, OD600 30 h; stronger effect = higher value; pdr5 snq2 efflux-pump mutant strain;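 active = z-score above 3 at both the 24 hr and the 30 hr optical density reads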
MRP-1 activ: H69AR viability gain despite doxorubicin, primary screen, MRP-1 activator project, H69AR cells, CellTiter-Glo; viability increase, % at 10 µM; viability rescue; 140,000 tested, 0.61% active;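 active = viability gain under doxorubicin at or above a set limit, the compound median plus 3 SD, cut at about 4.7% in these data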;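 note: MRP-1 overexpressing cells given doxorubicin 25 µM after compound pretreatment; 18-22 h compound pretreatment then 72 h with doxorubicin before readout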
IL1B cytotox: cytotoxicity in IL-1B stimulated HUVEC, primary screen, cytotoxicity control for IL-1B NFkB translocation project, imaging, Hoechst nuclear count, IL-1B stimulus; HUVEC cell count loss; 94,000 tested, 0.41% active; cell count reduction, % at 2 µM;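 active = cell count reduction more than 3 SD above the screen-wide mean, cut at about 70% in these data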
IL1B NFkB inh: inhibitors of IL-1B driven NFkB p65 nuclear import, primary screen, imaging, HUVEC, IL-1B stimulus, high-content imaging; HUVEC IL-1B NFkB p65 nuclear translocation imaging; inhibition, % at 2 µM; 94,000 tested, 0.43% active; AID 796, 2007;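 active = inhibition above about 30% together with a positive call from visual inspection of the well image, limit read from the data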;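 note: nuclear over cytoplasmic p65 intensity ratio measured by imaging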
IL1B NFkB pot: enhancers of NFkB p65 translocation in HUVEC – imaging, IL-1B stimulus, high-content imaging, primary screen; AID 819, 2007; activation, % at 2 µM; 94,000 tested, 0.3% active; HUVEC IL-1B NFkB p65 nuclear translocation imaging;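 active = activation above 40%, about the mean plus 3 SD, also judged a hit on visual image review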;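 note: percent activation is computed from the nuclear over cytoplasmic p65 intensity ratio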
MRP reversal: reversal of MRP1-mediated doxorubicin resistance, primary screen, H69AR cells, doxorubicin co-treatment | H69AR cells + 2 uM doxorubicin, CellTiter-Glo, 72 h | differential viability (reversal), % at 10 µM | 85,000 tested, 0.04% active;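 active = viability drop by adding the cancer drug above about 55%, with treated viability meeting a 40% cutoff, limit read from the data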;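 note: larger differential means the compound sensitizes cells more to doxorubicin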
A number is an active result; 0 = inactive; - = no result given.

SMILES	sdo1 growth	MRP-1 activ	IL1B cytotox	IL1B NFkB inh	IL1B NFkB pot	MRP reversal
O=C(NC(=S)Nc1ccccn1)c1cc(-c2ccccc2)nc2ccccc12	0	7.5	-	-	-	-
CC1Cc2ccccc2N1C(=O)CSc1nnc(-c2ccccc2)c(-c2ccccc2)n1 (stereo not given)	0	0	0	0	0	-
C(=C\c1ccccc1)/CN1CCN(c2ncnc3c2oc2ccccc23)CC1	0	0	0	0	40	0
CCCCC(CC)C(=O)NCc1ccccc1OC (stereo not given)	0	0	0	0	101	0
O=[N+]([O-])c1nn(-c2ccc3c(c2)OCCO3)n(O)c1=NCc1ccccc1Cl	0	0	0	0	92	-
COc1ccc(NC(=O)COC(=O)c2c3c(nc4ccccc24)CCCC3)cc1	0	0	-	-	-	0
O=C(Nc1ccc(Cl)c([N+](=O)[O-])c1)C(Sc1ccccc1)c1ccccc1 (stereo not given)	0	0	-	-	-	-
O=C(CCC1CCCCC1)Nc1c2c(nn1-c1ccc(F)cc1)CS(=O)C2 (stereo not given)	0	0	76	0	0	0
O=C(NCc1ccccn1)C1CC(c2ccc(Cl)c(Cl)c2)=NO1 (stereo not given)	0	0	0	0	0	0
Cn1cc(Br)c(C(=O)NNC(=O)c2cccc(Br)c2)n1	0	0	0	0	0	-
O=C(Nc1nnc(C2CCCCC2)s1)c1cccs1	0	0	0	0	0	0
COCCN(CC(=O)NCc1ccccc1)C(=O)CCC(=O)Nc1nccs1	0	0	0	0	41	0
O=C(O)c1ccc(CSc2ncn[nH]2)cc1	0	0	0	0	0	0
Cc1[nH][nH]c(=O)c1C(c1cc([N+](=O)[O-])ccc1O)c1c(C)[nH][nH]c1=O	0	0	-	-	-	-
Cc1[nH][nH]c(=O)c1C(c1ccc(-c2ccc(Cl)c(Cl)c2)o1)c1c(C)[nH][nH]c1=O	0	0	0	0	42	0
Cc1cc(C)n(CCc2nc(-c3ccc(-c4ccccc4)cc3)cs2)n1	0	7.3	-	-	-	-
Cc1ccc(-c2nnn(CC(=O)N(c3ccccc3F)C(C(=O)NCC3CCCO3)c3c[nH]c4ccccc34)n2)cc1 (stereo not given)	0	8.2	0	0	0	-
CC1(C)Cc2c(cnn2-c2ccccc2)-c2c1c1ccccc1n2CC(O)CCl (stereo not given)	0	0	90.9	0	0	0
Cc1cc(C)n(-c2nc3ccccc3nc2N2CCCC2)n1	0	0	80	0	0	0
COc1cc(C)ccc1N(CCCN1C(=O)c2cccc3cccc(c23)C1=O)C(=O)c1cccs1	0	8.7	-	-	-	-
Cc1cc(N2CCN(c3cccc(C)c3C)CC2)nc(-c2ccccc2)n1	0	5.1	0	0	0	0
COc1cc(OC)cc(-c2nnc(SCC(=O)Nc3cc(C)on3)o2)c1	-	-	0	0	0	64.4
COc1ccccc1CNC(=O)c1nn(-c2ccc(C)cc2)c(=O)c2c1c1ccccc1n2C	0	0	0	0	0	0
COc1ccc(NC(=O)/C(Cl)=C(/Cl)S(=O)(=O)Cc2ccccc2)cn1	0	0	0	0	68.5	0
Cc1ccc2nsnc2c1S(=O)(=O)NCCc1c(C)[nH]c2ccc(F)cc12	0	0	0	0	0	0
SMILES	sdo1 growth	MRP-1 activ	IL1B cytotox	IL1B NFkB inh	IL1B NFkB pot	MRP reversal
Cc1ccc2nc(NC(=O)CSc3nncc(=O)n3N)sc2c1	0	0	-	-	-	-
CN1C(=O)CSC1=NC12CC3CC(CC(C3)C1)C2	0	0	0	0	40.0	0
O=C(CN1CCN(S(=O)(=O)c2ccc3ccccc3c2)CC1)Nc1ccc2c(c1)CCC2	0	0	-	-	-	-
COc1ccccc1N1CCN(C2CCN(C(=O)c3cccc(F)c3)CC2)CC1	0	0	-	-	-	-
O=C(Cc1ccc(Br)cc1)N1CCN(c2ccccc2O)CC1	0	0	0	0	0	-
CCOc1ccc(NC(=O)CN(C)c2nnnn2-c2ccccc2)cc1OCC	0	0	0	0	0	0
O=C(CC1S/C(=N/N=C/c2c[nH]c3ccc(OCc4ccccc4)cc23)NC1=O)Nc1ccccc1 (stereo not given)	0	0	-	-	-	-
COc1ccc(NC(=O)Cn2cc(C(=O)c3ccco3)c3ccccc32)cc1	0	6.7	0	0	0	0
Cc1cc(NC(=O)CSc2nnc(-c3ccoc3C)o2)no1	0	0	0	0	0	0
COc1ccc(C(=O)NCCn2cc(SCC(=O)Nc3nnc(C)s3)c3ccccc32)cc1	0	7.9	0	0	0	0
COc1ccc2c3c(cccc13)C(=O)N(O)C2=O	0	0	-	-	-	-
COCC(=O)Nc1nnc(COc2ccc(Cl)cc2)s1	0	5.4	0	0	0	0
CCOC(=O)c1ccc2[nH]c(C)c(CCC(C)=O)c(=O)c2c1	0	0	0	0	0	0
c1cnc(N2CCN(Cc3c[nH]c4ccccc34)CC2)nc1	0	0	0	0	0	0
Cc1onc(-c2ccccc2Cl)c1C(=O)Nc1nnc(-c2ccc(Br)cc2)s1	0	7.2	0	0	0	0
C/C(=N\NC(=O)c1cccc(S(=O)(=O)Nc2ccccc2Cl)c1)c1ccc(-n2ccnc2)cc1	0	0	0	0	0	-
Cc1ccc(/C(O)=C2/C(=O)C(=O)OC2c2ccc(Cl)cc2)cc1 (stereo not given)	0	0	0	0	0	0
COc1cc(S(=O)(=O)n2nnc3ccccc32)c(OC)cc1Cl	0	0	87	0	0	0
CC(=O)Nc1ccc(NC(=O)C(Cc2ccccc2)NC(=O)C2CCC(C)CC2)cc1 (stereo not given)	0	0	-	-	-	-
COc1ccccc1N1CCN(C(=O)c2ccc3nc(-c4ccco4)c(-c4ccco4)nc3c2)CC1	0	0	0	0	0	0
O=C(Nc1ccc(S(=O)(=O)Nc2nccs2)cc1)/C(=C/c1ccccc1Cl)NC(=O)c1ccccc1	0	0	-	-	-	-
Cc1ccc(N(C(=O)C2CCCC2)C2C=CS(=O)(=O)C2)cc1C (stereo not given)	0	0	0	0	44	-
COc1cc(NS(=O)(=O)c2ccc(C)cc2)ccc1-n1cnnn1	0	6.3	0	0	0	0
COC(=O)/C(=C/Nc1ccc(O)cc1)[N+](=O)[O-]	0	5.2	0	0	0	0
